HCV inh = qHTS Assay for Inhibitors of Hepatitis C Virus (HCV); actives 3.4% (n = 340,000); Huh7.5.1 HCVcc-Cre infection, luciferase reporter, 44 h; Potency, µM (top dose mostly 41.8 µM), for inactives: top-dose activity change, negative = inhibition, most hits filed as inhibitors; also: potency is read from the fitted curve at half-maximal effect; % is scaled to controls: 0 for no effect and ±100 for the full control effect
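HCVcc-Cre virus at an moi near 0.5 was added right after compound to cells cultured 4 h from seeding (1,000 cells/well). Luciferase activity was determined 44 h later, 15 min after substrate addition at RT.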
Pf growth 48h = Primary qHTS for delayed death inhibitors of the malarial parasite plastid, 48 hour incubation; P. falciparum luciferase growth in erythrocytes, 48 h; Potency, µM (doses to about 28.7 µM), inactives show top-dose activity change, negative = inhibition, actives largely listed as inhibitors; actives 5.9% (n = 310,000); AID 504832, 2011; also: potency is read from the fitted curve at half-maximal effect; % is scaled to controls: 0 for no effect and ±100 for the full control effect
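Luciferase-expressing parasites in RBCs, 2% Hct / 0.1% parasitemia final; RPMI 1640 + 0.5% Albumax; 37 C, 5% CO2, one generation; luminescence read-out, lower signal = inhibition.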
AMA1-RON2 inh = qHTS for Inhibitors of AMA1-RON; Towards Development of Antimalarial Drug Lead: Primary Screen; Potency, µM (doses to about 58.2 µM), for the others: top-dose activity change, negative = inhibition, actives largely listed as inhibitors; Plasmodium falciparum AMA1 (3D7) - RON2 peptide interaction; AlphaScreen AMA1-biotinylated RON2 peptide binding; AID 720542, 2013; actives 0.2% (n = 360,000);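 also: potency is read from the fitted curve at half-maximal effect; 0% = vehicle wells and -100% = peptide control; nearly all actives have a fitted effect of over 45% in size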
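AMA1 (3D7) with his tag at 25 nM final met compounds first, then biotinylated RON2 peptide at 25 nM; detection used donor plus acceptor beads, 10 µg/mL apiece, read by AlphaScreen after 30 min at room temperature.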
Cycloheximide cs = Cycloheximide Counterscreen for Small Molecule Inhibitors of Shiga Toxin. cell reporter, cycloheximide protein synthesis inhibition counterscreen. max response, %. actives 12% (n = 300,000); in the data active = max response mostly above about 13%, no sharp cut-off; inactive = mostly below about 14%; also: read at 38.3 µM for the half of the compounds with a filed dose; 0% is about no effect
Pf growth 96h = Primary qHTS for delayed death inhibitors of the malarial parasite plastid, 96 hour incubation | actives 6.9% (n = 320,000) | AID 504834, 2011 | P. falciparum luciferase reporter growth, 96 h | Potency, µM (series often up to 28.7 µM), without a hit: at the top dose activity change, negative = inhibition, actives largely listed as inhibitors; also: potency is read from the fitted curve at half-maximal effect; % is scaled to controls: 0 for no effect and ±100 for the full control effect
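Infected RBCs, 2% Hct / 0.05% parasitemia final; luciferase-reporter P. falciparum; cpd 96 h, 37 C, 5% CO2; luciferase detection reagent; luminescence.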
Shiga inhibitor = A qHTS for Small Molecule Inhibitors of Shiga Toxin. Vero cells, Shiga toxin protein synthesis inhibition reporter. inhibition, % at 38.7 µM. actives 9.2% (n = 290,000). AID 2315, 2010; in the data active = inhibition mostly above about 28%, no sharp cut-off; inactive = mostly below about 43%; also: 0% is about no effect
HCV confirm = qHTS Assay for Inhibitors of Hepatitis C Virus (HCV): Confirmation Assay for Cherry-picked Compounds; shares compounds with HCV inh; HCVcc-Cre infectious virus cell assay, luciferase, inhibition; Potency, µM (doses to about 41.8 µM), without a hit: at the highest dose activity, negative = inhibition, hits mostly inhibitors; actives 78% (n = 640); also: potency is read from the fitted curve at half-maximal effect; nearly all actives have a fitted effect of over 80% in size
HCV host tox = qHTS Assay for Inhibitors of Hepatitis C Virus (HCV): Cytotoxicity Counterscreen for Cherry-picked Compounds; shares compounds with HCV inh; HCV host cell line cytotoxicity counterscreen; Potency, µM (series often up to 41.8 µM), without a hit: top-dose activity change, negative = cytotoxicity, hits mostly inhibitors; actives 22% (n = 640); AID 720576, 2013;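 also: potency is read from the fitted curve at half-maximal effect; 44 h compound exposure; % is scaled to controls: 0 for no effect and ±100 for the full control effect; nearly all actives have a fitted effect of over 55% in size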
Starred values were filed as active, the others as inactive; ? = inconclusive; . = no result shown; + = active, no number; ! = repeats disagree; [ ] = remark or other dose. Most compounds without a hit are left out; they make up all but 21% or so of the library. Unless noted, calls follow the shape of the dose curve; as a rule, active = well fitted curve in the direction sought with a large enough effect; inconclusive = small, poorly fitted or top-dose-only effect, or another doubt; inactive = no such curve, though single readings can be large; an effect the other way counts as inactive or inconclusive.

SMILES	HCV inh	Pf growth 48h	AMA1-RON2 inh	Cycloheximide cs	Pf growth 96h	Shiga inhibitor	HCV confirm	HCV host tox
COCCn1c(SCC(=O)NCc2ccc3c(c2)OCO3)nc2ccccc2c1=O	-11%	-11%	0%	-8	4%	-24	.	.
O=C(Nc1ccc(Cl)cc1)C1Cc2c(-c3cccc(F)c3)ccnc2O1 (stereo not drawn)	.	.	-5%	.	.	.	.	.
CCN(CC)S(=O)(=O)c1ccc2c(c1)C(=NO)c1cc(S(=O)(=O)N(CC)CC)ccc1-2	4.5µM*	9.3µM*	4%	1	8.3µM*	26	7µM*	?
CCCCCN(C(=O)CCC(=O)OCCOc1ccc(OCC)cc1)c1c(N)n(CCCC)c(=O)[nH]c1=O	?	?	-2%	.	?	.	.	.
COCCn1c(SCC(=O)NC2CCCC2)nnc1C(C)C	3%	10%	3%	-3	10%	3	.	.
COc1ccc(S(=O)(=O)n2ccc(-c3ccc(OCCN(C)c4ccccn4)cc3)n2)cc1	6.3µM*	4.7µM*	-15%	6	10µM*	-5	7µM*	?
CCCCn1c(SCc2nc3ccccc3s2)nc2cc(S(N)(=O)=O)ccc21	?	.	-1%	12	?	2	18µM*	-38%
Cc1ccc(-c2nnc(SCC(=O)N(CC(C)C)c3c(N)n(Cc4ccccc4)c(=O)[nH]c3=O)n2N)cc1	.	?	-7%	-2	0%	-7	.	.
CCCCC[C@H]1CCCCC[C@H](O)C[C@@H](O)[C@H](O)/C=C/C(=O)O1	.	.	9%	.	.	.	.	.
COc1ccc(-n2c(C)cc(C(=O)CCl)c2C)cc1	?	-12%	-18%	11	?	-6	.	.
COC(=O)c1ccc(CN2CCc3ccc(NC(=O)c4ccncc4)cc3C2)cc1	8.9µM*	?	-2%	6	-1%	16	14µM*	?
COC1C(O)C(C)OC(OC2CCC3(C)C(CCC4C3C(O)CC3(C)C(C5=CC(=O)OC5)CCC43O)C2)C1O (stereo not drawn)	1.6µM*	.	-7%	.	.	.	1.1µM*	?
COC(=O)C1=C(c2cccc(OCc3ccccc3)c2)C[C@@H]2CC[C@H]1N2C	.	.	-5%	.	.	.	.	.
CCc1ccc(Nc2ncc3c(n2)CC(c2ccc(OC)cc2)CC3=O)cc1 (stereo not drawn)	4µM*	?	4%	-4	-22%	-16	?	-30%
COc1ccc(OC)c(NC(=O)CN2CCc3ccccc3C2)c1	?	?	?	-10	?	-8	.	.
O=C(Nc1ccc(F)cc1)C(c1ccnc2ccccc12)N1CCN(C(=O)c2ccco2)CC1 (stereo not drawn)	.	.	-6%	.	.	.	.	.
O=c1[nH]ncn1-c1ccccc1C(F)(F)F	3%	-6%	2%	-2	26%	-6	.	.
O=C(Nc1ccc(-c2noc(COc3ccccc3Cl)n2)cc1)c1ccco1	?	?	-11%	41*	223%	+	7µM*	-27%
COc1ccc(Cl)cc1NC(=O)c1ccoc1C	5.6µM*	4%	-1%	-3	.	-2	14µM*	8%
CCCCCCCCN1C(=O)[C@H](CC(=O)N2CCN(C(=O)OCC)CC2)C[C@@]2(C(=O)OC)CCCCC=C12	.	.	-3%	.	.	.	.	.
COc1ccc2ccc3ccc(OC)c(OC(C)=O)c3c2c1	?	.	13%	.	.	.	25µM*	-13%
CCCCCn1c(=O)c(C(=O)NCc2ccco2)c(O)c2ccccc21	?	?	19%	-2	?	2	25µM*	?
COc1ccc(Nc2nc(N)nc(CCl)n2)cc1	4µM*	-31%	44%	67*	-87%	78*	6.3µM*	2.5µM*
CC(C)(C)NC(=O)CN(Cc1ccc(F)cc1)C(=O)Cn1nnc(-c2ccc(F)cc2)n1	8%	-10%	3%	-3	-3%	-10	.	.
COC(=O)C1=C(c2ccc(F)cc2F)C[C@@H]2CC[C@H]1N2C(=O)NCCCOC(C)C	4%	-11%	-2%	.	?	.	.	.
SMILES	HCV inh	Pf growth 48h	AMA1-RON2 inh	Cycloheximide cs	Pf growth 96h	Shiga inhibitor	HCV confirm	HCV host tox
O=C(Nc1cccc(Cl)c1)c1ccc(=O)[nH]n1	10%	.	19%	2	42%	22	.	.
COc1cccc(CNS(=O)(=O)c2ccccc2Br)c1OC	-29%	.	5%	.	.	.	.	.
O=C(Nc1cccc(Cl)c1N1CCOCC1)c1cccnc1Cl	17%	7%	15%	-1	16%	5	.	.
C[C@H]1C[C@@H]2[C@H]([C@@H](O)C[C@@]3(C)[C@H]2CC[C@]3(O)C(=O)CO)[C@@]2(C)C=CC(=O)C=C12	5.6µM*!	-27%	8%	6	?	41	-5%	46%
CC(C)(c1cc(Cl)c(O)c(CN2CCOCC2)c1)c1cc(Cl)c(O)c(CN2CCOCC2)c1	3.2µM*	.	-7%	.	.	.	6.3µM*	45%
CC1CCN(CCCCOc2ccccc2-c2ccccc2)CC1	?	10µM*	-14%	-4	82%	8	20µM*	-28%
CCSc1nnc(Cn2c(=O)sc3ccccc32)n1-c1ccccc1C	1%	-10%	22%	-2	21%	-7	.	.
O=C(COc1cccc2ccccc12)NNC(=O)Nc1ccccc1	16%	46%	34%	-1	?	-16	.	.

High-throughput results from PubChem BioAssay.
